# Data reported in PubChem BioAssay (EPA / NIEHS).
# Inconclusive results are not listed. Active and inactive are the calls of the source. Rule for the calls: active = hit-call score of the fitted dose curve at least 0.9, where 1 is the maximum; inconclusive = response in the unintended direction; inactive = score below 0.9.
# What was measured:
# [1] = target: rat Neurokinin-3 Receptor (NK3), Tacr3 (gene 24808) (UniProt P16177); test: NVS_GPCR_rNK3: NovaScreen (NVS) G Protein-Coupled Receptor Assay for rat Neurokinin-3 Receptor (NK3) (AID 2283310)
# Method in brief: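 Rat cortical membranes; radioligand binding with filtration and scintillation counting, 2 h after dosing. Primary screen in duplicate at 25 uM, then concentration-response up to 50 uM; loss of binding signal relative to DMSO.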
# [2] = target: rat Adrenergic Receptor, Alpha 2 (Adra2), Non-selective Binding, Adra2a (gene 25083) (UniProt P22909); test: NVS_GPCR_rAdra2_NonSelective: NovaScreen (NVS) G Protein-Coupled Receptor Assay for rat Adrenergic Receptor, Alpha 2 (Adra2), Non-selective Binding (AID 2283299)
# Description: NVS_GPCR_rAdra2_NonSelective is a biochemical, single-readout assay that uses extracted gene-proteins from Rat cortical membranes in a tissue-based cell-free assay. Measurements were taken 1.25 hours after chemical dosing in a 48-well plate.NVS_GPCR_rAdra2_NonSelective is one of one assay component(s) measured or calculated from the NVS_GPCR_rAdra2_NonSelective assay. It is designed to make measurements of radioligand binding, a form of binding reporter, as detected with scintillation counting signals by Filter-based radiodetection technology.Data from the assay component NVS_GPCR_rAdra2_NonSelective was analyzed into 1 assay endpoint. This assay endpoint, NVS_GPCR_rAdra2_NonSelective, was analyzed in the positive analysis fitting direction relative to DMSO as the negative control and baseline of activity. Using a type of binding reporter, loss-of-signal activity can be used to understand changes in the binding as they relate to the gene Adra2a. Furthermore, this assay endpoint can be referred to as a primary readout, because the performed assay has only produced 1 assay endpoint. To generalize the intended target to other relatable targets, this assay endpoint is annotated to the gpcr intended target family, where the subfamily is rhodopsin-like receptor.
# Binding assays used specific radioligands (tritiated, iodinated) with non-radioactive competitive displacement ligands in agonist or antagonist protocols (as indicated) and various reference compounds and inhibitors to titrate specific binding to receptors and transporters. Most enzyme assays (CYPs, kinases, phosphatases, proteases, HDACs) used recombinant protein and specific substrates (fluorescence mostly, some colorimetric and radioactive) and inhibitors, followed by a biochemical separation of substrate and product. All assays for the biochemical HTS were initially run in duplicate at a single concentration (10 uM for CYP450 assays and 25 uM for all others). […] Each assay was run with positive and negative controls, and concurrent controls on every plate. The follow-up (secondary) screen tested active chemical-pairs in concentration series, as well as a few additional assays not tested in the primary screen, some selected negative inactives, and several cases re-run in the concentration series for confirmatory purposes.
# Adra2b (gene 24174) = Adra2b (gene 24174) (UniProt P19328); test: NVS_GPCR_rmAdra2B: NovaScreen (NVS) G Protein-Coupled Receptor Assay for hybird cells Adrenergic, Alpha 2B Receptor (Adra2B) (AID 2283306)
# Method in brief: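 Radioligand filter-binding assay on membrane proteins from neuroglioma/blastoma hybrid cells (rodent), 1 h after dosing; scintillation counting, loss of signal vs DMSO. Primary screen in duplicate at 25 uM, actives then run in concentration series.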
# [3] = target: rat Neurokinin-1 Receptor (NK1), Tacr1 (gene 24807) (UniProt P14600); test: NVS_GPCR_rNK1: NovaScreen (NVS) G Protein-Coupled Receptor Assay for rat Neurokinin-1 Receptor (NK1) (AID 2283309)
# Method in brief: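 Rat submaxillary gland membranes; radioligand displacement read by filter-based scintillation counting after 1 h. Primary screen in duplicate at 25 uM; actives retested in concentration series; loss of binding fitted versus DMSO.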
# [4] = target: rat Glutamate Metabotropic Receptor 5 (MGluR5), Grm5 (gene 24418) (UniProt P31424); test: NVS_GPCR_rmMGluR5: NovaScreen (NVS) G Protein-Coupled Receptor Assay for rat Glutamate Metabotropic Receptor 5 (MGluR5) (AID 2283307)
# Description: NVS_GPCR_rmMGluR5 is a biochemical, single-readout assay that uses extracted gene-proteins from Rat whole brain in a tissue-based cell-free assay. Measurements were taken 1.5 hours after chemical dosing in a 48-well plate.NVS_GPCR_rmMGluR5 is one of one assay component(s) measured or calculated from the NVS_GPCR_rmMGluR5 assay. It is designed to make measurements of radioligand binding, a form of binding reporter, as detected with scintillation counting signals by Filter-based radiodetection technology.Data from the assay component NVS_GPCR_rmMGluR5 was analyzed into 1 assay endpoint. This assay endpoint, NVS_GPCR_rmMGluR5, was analyzed in the positive analysis fitting direction relative to DMSO as the negative control and baseline of activity. Using a type of binding reporter, loss-of-signal activity can be used to understand changes in the binding as they relate to the gene Grm5. Furthermore, this assay endpoint can be referred to as a primary readout, because the performed assay has only produced 1 assay endpoint. To generalize the intended target to other relatable targets, this assay endpoint is annotated to the gpcr intended target family, where the subfamily is metabotropic glutamate receptor. […]
# [5] = target: rat Corticotropin Releasing Factor Receptor (CRF), Crhr1 (gene 58959) (UniProt P35353); test: NVS_GPCR_rCRF: NovaScreen (NVS) G Protein-Coupled Receptor Assay for rat Corticotropin Releasing Factor Receptor (CRF) (AID 2283300)
# Method in brief: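 Rat cortical membranes used as receptor source in a radioligand competitive displacement binding assay; scintillation read 2 h after dosing. Primary screen run in duplicate at 25 uM; loss of signal versus DMSO baseline indicates binding.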
# [6] = target: rat Gamma-Aminobutyric Acid Type B Receptor (GABBR), Gabbr1 (gene 81657) (UniProt Q9Z0U4); test: NVS_GPCR_rGABBR: NovaScreen (NVS) G Protein-Coupled Receptor Assay for rat Gamma-Aminobutyric Acid Type B Receptor (GABBR) (AID 2283301)
# Method in brief: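 Radioligand displacement on rat cortical membranes, 1 h, filter-based scintillation counting. Primary screen at 25 uM in duplicate; compounds passing threshold re-tested in concentration-response up to 50 uM; loss of binding fitted against DMSO.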
# [7] = target: rat Histamine Receptor (H3), Hrh3 (gene 85268) (UniProt Q9QYN8); test: NVS_GPCR_rH3: NovaScreen (NVS) G Protein-Coupled Receptor Assay for rat Histamine Receptor (H3) (AID 2283303)
# Description: NVS_GPCR_rH3 is a biochemical, single-readout assay that uses extracted gene-proteins from Rat forebrain membranes in a tissue-based cell-free assay. Measurements were taken 1 hour after chemical dosing in a 48-well plate.NVS_GPCR_rH3 is one of one assay component(s) measured or calculated from the NVS_GPCR_rH3 assay. It is designed to make measurements of radioligand binding, a form of binding reporter, as detected with scintillation counting signals by Filter-based radiodetection technology.Data from the assay component NVS_GPCR_rH3 was analyzed into 1 assay endpoint. This assay endpoint, NVS_GPCR_rH3, was analyzed in the positive analysis fitting direction relative to DMSO as the negative control and baseline of activity. […] Furthermore, this assay endpoint can be referred to as a primary readout, because the performed assay has only produced 1 assay endpoint. […]
# Binding assays used specific radioligands (tritiated, iodinated) with non-radioactive competitive displacement ligands in agonist or antagonist protocols (as indicated) and various reference compounds and inhibitors to titrate specific binding to receptors and transporters. Most enzyme assays (CYPs, kinases, phosphatases, proteases, HDACs) used recombinant protein and specific substrates (fluorescence mostly, some colorimetric and radioactive) and inhibitors, followed by a biochemical separation of substrate and product. […]
# [8] = target: Metabotropic glutamate receptor 1 (Rattus norvegicus) (UniProt P23385); test: NVS_GPCR_rmMGluR1: NovaScreen (NVS) G Protein-Coupled Receptor Assay for rat Glutamate Metabotropic Receptor 1 (MGluR1) (AID 2283305)
# Method in brief: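 Rat cerebellum membrane preparation, radioligand displacement binding read by filter-based scintillation counting 1 hour after dosing. Initial duplicate single-point screen at 25 uM, then concentration-response up to 50 uM; loss of signal versus DMSO baseline scored.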
# [9] = target: rat Neurotensin Receptor (NTS), Ntsr1 (gene 366274) (UniProt P20789); test: NVS_GPCR_rNTS: NovaScreen (NVS) G Protein-Coupled Receptor Assay for rat Neurotensin Receptor (NTS) (AID 2283308)
# Method in brief: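 Rat forebrain membranes; radioligand binding with competitive displacement, read by filter-based scintillation counting 1 h after dosing. Primary screen in duplicate at 25 uM; actives (e.g., 30% inhibition) rerun in concentration-response up to 50 uM, loss-of-signal versus DMSO.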
# rat Corticotropin Releasing Factor Receptor (CRF), Crhr1 (gene 58959), sequence (P35353 whole entry, looked up): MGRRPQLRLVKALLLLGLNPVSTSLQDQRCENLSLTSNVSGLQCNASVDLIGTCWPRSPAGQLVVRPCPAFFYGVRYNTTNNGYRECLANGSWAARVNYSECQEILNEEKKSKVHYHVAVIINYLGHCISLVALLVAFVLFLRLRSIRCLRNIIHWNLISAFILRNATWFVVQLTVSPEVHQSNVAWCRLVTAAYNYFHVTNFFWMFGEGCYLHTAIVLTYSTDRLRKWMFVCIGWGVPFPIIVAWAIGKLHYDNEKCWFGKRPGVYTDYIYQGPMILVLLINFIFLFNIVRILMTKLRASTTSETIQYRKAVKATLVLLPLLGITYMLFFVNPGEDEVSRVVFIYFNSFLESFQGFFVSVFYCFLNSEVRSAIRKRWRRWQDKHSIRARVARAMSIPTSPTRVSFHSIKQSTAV
# rat Neurokinin-1 Receptor (NK1), Tacr1 (gene 24807), sequence (P14600 whole entry, looked up): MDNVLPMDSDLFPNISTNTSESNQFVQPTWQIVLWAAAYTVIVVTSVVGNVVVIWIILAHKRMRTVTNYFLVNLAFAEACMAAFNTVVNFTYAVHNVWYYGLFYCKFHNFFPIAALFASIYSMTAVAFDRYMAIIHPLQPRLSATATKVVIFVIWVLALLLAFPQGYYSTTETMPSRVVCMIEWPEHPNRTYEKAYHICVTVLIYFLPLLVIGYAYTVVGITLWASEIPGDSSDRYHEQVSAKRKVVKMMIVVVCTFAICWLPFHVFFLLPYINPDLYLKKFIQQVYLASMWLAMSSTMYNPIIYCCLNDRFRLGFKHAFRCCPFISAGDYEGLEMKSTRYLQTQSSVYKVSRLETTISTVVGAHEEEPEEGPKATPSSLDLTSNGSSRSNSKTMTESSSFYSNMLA
# rat Adrenergic Receptor, Alpha 2 (Adra2), Non-selective Binding, Adra2a (gene 25083), sequence (P22909 whole entry, looked up): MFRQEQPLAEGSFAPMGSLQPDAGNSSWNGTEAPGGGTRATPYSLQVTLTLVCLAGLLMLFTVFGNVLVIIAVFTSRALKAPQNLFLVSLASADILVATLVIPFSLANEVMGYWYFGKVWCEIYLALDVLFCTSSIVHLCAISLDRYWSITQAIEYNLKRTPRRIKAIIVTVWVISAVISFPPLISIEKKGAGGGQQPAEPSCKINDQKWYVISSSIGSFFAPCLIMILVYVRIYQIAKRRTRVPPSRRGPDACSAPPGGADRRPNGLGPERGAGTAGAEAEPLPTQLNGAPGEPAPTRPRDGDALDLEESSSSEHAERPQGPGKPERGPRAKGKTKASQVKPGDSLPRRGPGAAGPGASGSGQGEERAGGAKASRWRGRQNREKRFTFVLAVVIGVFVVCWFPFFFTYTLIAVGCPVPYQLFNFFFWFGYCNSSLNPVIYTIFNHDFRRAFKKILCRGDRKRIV
# Adra2b (gene 24174), sequence (P19328 whole entry, looked up): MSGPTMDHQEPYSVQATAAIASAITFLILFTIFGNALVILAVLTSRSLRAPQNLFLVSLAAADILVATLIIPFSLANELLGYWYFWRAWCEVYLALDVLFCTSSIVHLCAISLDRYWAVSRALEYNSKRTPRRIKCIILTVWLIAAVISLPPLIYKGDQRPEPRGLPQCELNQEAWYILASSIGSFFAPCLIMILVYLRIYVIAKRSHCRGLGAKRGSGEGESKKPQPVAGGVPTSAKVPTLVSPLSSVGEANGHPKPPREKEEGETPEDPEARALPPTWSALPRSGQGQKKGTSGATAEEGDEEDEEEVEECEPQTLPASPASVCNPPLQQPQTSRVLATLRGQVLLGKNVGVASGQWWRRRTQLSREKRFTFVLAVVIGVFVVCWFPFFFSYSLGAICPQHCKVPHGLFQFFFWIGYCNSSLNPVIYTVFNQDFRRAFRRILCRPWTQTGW
# rat Gamma-Aminobutyric Acid Type B Receptor (GABBR), Gabbr1 (gene 81657), sequence (Q9Z0U4 whole entry, looked up): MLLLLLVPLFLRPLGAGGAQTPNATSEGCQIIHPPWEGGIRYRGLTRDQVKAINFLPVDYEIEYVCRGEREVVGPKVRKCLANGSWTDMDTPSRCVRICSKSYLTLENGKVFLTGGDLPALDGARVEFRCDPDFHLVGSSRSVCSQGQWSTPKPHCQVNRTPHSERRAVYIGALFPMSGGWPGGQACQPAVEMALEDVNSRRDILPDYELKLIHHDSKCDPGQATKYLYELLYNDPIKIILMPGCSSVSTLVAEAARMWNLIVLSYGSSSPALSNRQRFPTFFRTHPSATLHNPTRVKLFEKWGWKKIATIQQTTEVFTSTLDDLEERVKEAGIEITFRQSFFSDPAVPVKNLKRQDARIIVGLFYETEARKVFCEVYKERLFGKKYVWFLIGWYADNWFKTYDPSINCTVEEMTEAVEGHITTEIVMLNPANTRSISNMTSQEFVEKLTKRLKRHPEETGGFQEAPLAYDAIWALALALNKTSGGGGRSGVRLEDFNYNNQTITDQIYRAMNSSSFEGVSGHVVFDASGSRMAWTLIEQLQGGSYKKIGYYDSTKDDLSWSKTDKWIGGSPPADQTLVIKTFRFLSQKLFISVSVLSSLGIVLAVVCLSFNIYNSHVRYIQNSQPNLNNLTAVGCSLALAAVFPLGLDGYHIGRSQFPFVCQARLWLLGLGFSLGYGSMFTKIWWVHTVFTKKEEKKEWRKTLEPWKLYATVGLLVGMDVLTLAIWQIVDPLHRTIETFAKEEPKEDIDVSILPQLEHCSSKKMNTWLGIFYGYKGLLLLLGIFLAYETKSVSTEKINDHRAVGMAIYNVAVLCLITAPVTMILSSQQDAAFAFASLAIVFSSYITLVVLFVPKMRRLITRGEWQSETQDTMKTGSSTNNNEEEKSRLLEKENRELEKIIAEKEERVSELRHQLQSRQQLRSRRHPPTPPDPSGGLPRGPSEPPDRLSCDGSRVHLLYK
# rat Histamine Receptor (H3), Hrh3 (gene 85268), sequence (Q9QYN8 whole entry, looked up): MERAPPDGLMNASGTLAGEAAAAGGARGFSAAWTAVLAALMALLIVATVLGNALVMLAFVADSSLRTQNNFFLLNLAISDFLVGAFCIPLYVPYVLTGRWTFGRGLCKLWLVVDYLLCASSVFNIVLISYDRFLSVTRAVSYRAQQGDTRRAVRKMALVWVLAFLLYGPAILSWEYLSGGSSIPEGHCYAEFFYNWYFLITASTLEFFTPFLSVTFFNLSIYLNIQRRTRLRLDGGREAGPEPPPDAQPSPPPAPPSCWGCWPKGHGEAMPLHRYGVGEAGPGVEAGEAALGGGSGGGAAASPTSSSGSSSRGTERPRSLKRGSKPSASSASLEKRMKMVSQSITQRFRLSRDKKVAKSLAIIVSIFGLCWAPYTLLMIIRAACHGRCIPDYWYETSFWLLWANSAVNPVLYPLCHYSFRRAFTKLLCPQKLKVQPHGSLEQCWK
# rat Neurokinin-3 Receptor (NK3), Tacr3 (gene 24808), sequence (P16177 whole entry, looked up): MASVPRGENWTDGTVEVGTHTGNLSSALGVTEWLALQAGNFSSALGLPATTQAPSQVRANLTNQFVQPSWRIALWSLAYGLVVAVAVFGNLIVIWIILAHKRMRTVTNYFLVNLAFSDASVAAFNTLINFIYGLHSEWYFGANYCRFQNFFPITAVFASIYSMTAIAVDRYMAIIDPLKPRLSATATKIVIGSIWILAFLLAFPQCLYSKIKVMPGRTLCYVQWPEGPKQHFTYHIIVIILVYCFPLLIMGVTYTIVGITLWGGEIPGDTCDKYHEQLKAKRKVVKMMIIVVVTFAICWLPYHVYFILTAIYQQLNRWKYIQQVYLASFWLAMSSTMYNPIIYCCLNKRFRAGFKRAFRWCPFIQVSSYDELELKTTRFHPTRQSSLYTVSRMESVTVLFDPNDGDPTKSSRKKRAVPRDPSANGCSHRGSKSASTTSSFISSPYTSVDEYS
# rat Neurotensin Receptor (NTS), Ntsr1 (gene 366274), sequence (P20789 whole entry, looked up): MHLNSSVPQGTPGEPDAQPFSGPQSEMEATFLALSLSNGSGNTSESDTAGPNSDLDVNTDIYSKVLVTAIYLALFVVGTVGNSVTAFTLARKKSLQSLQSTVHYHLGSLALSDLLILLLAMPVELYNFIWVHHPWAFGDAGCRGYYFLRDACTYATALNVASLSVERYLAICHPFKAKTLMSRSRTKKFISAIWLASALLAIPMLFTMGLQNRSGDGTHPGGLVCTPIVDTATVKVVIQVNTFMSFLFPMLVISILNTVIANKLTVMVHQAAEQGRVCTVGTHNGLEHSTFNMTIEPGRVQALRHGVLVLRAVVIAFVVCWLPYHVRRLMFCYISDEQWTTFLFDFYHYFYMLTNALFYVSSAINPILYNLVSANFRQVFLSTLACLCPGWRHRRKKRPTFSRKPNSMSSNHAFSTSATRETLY
smiles,measurement,setting,value
CCCCC(C#N)(Cn1cncn1)c1ccc(Cl)cc1 (centres undefined),outcome,[1],inactive
Cn1c(-c2ccccc2)cc(-c2ccccc2)[n+]1C,AC50,[2],3.72 µM (active)
same,AC50,Adra2b (gene 24174),0.891 µM (active)
same,outcome,[3],inactive
Nc1c(Cl)c(Cl)nc(C(=O)O)c1Cl,outcome,[4],inactive
Cc1ccc(N=CN(C)C=Nc2ccc(C)cc2C)c(C)c1,AC50,[2],0.219 µM (active)
same,AC50,Adra2b (gene 24174),0.779 µM (active)
COC(=O)N(C(=O)N1CO[C@@]2(C(=O)OC)Cc3cc(Cl)ccc3C2=N1)c1ccc(OC(F)(F)F)cc1,outcome,[2],inactive
same,outcome,[5],inactive
CCNP(=S)(OC)O/C(C)=C/C(=O)OC(C)C (centres undefined),outcome,[6],inactive
same,outcome,[3],inactive
N#Cc1c[nH]cc1-c1cccc2c1OC(F)(F)O2,outcome,[2],inactive
CN/C(=N\[N+](=O)[O-])NCc1cnc(Cl)s1,AC50,Adra2b (gene 24174),8.79 µM (active)
CCN(CC)C(=O)C(C)Oc1cccc2ccccc12 (centres undefined),outcome,[5],inactive
Cc1cc(C)nc(Nc2ccccc2)n1,outcome,[3],inactive
CCCN(CC)CC1COC2(CCC(C(C)(C)C)CC2)O1 (centres undefined),AC50,[2],16.7 µM (active)
same,AC50,[7],12.2 µM (active)
same,AC50,Adra2b (gene 24174),25 µM (active)
CS(=O)(=O)c1ccc(C(=O)C2C(=O)CCCC2=O)c([N+](=O)[O-])c1,outcome,[6],inactive
O=C1C2CC=CCC2C(=O)N1SC(Cl)(Cl)Cl (centres undefined),outcome,[7],inactive
same,AC50,[8],25 µM (active)
N#CN=C1SCCN1Cc1ccc(Cl)nc1,outcome,[5],inactive
same,outcome,Adra2b (gene 24174),inactive
O=C(Nc1ccccc1-c1ccc(Cl)cc1)c1cccnc1Cl,outcome,[9],inactive
